We go through 19 compounds from PubChem BioAssay (NCI).

Molecules are shown by their SMILES. The panel holds about 83,000 compounds, 20% with a hit somewhere; the sample as a whole holds those more often.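 Cell lines were cultured in 96-well plates, exposed to a single compound concentration, and assessed for percent growth 48 hours later.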 Values without a mark were called inactive. Calls of active or inactive are those of the source. How the source made its calls: active means growth percent below 10; inactive means the rest.

Experiment in all cases: NCI-60 one-dose screen, 48 h (100 = growth as untreated, 0 = no growth, -100 = all killed)
Holding throughout (settings): 10 µM unless noted

Test [1] concerns BT-549 breast.
For test [2], the system named is MDA-MB-435 melanoma.
The test system of test [3] is SW-620 colon.
Test [4] has as its system HCT-116 colon.
The test system of test [5] is HCC-2998 colon.
Test [6] deals with KM12 colon.
In test [7] the test system is MCF7 breast.

As for `CS(=O)(=O)c1ccc(-c2nc3ccccn3c2-c2nc3ccc([N+](=O)[O-])cc3[nH]2)cc1`, the growth in test [1] is 122%; in test [2], 94.5%; in test [3] it was 93.2%; in test [4], 97%; in test [5], 105%; in test [6] it was 93.8%.

Take `Clc1ccc2c(NCCCN3CCOCC3)c3oc4ccccc4c3nc2c1`: the growth in test [1] is 104%; in test [2], 36%; in test [3], 21.8%; in test [4] it was 20.1%; in test [5], 50.4%; in test [6], 32%.

Turning to `Fc1ccc(-c2nc(C(Cl)Cl)nc3cc(-c4ccccc4)nn23)cc1`, the growth in test [1] was 52.3%; in test [2], 3.93% (active); in test [3], -35.7% (active); in test [7], 21.5%; in test [5], -34.7% (active); in test [6] it was -12% (active).

For `C#Cc1nc(C2=C(C)C(=N\O)/C(=N/O)C2)cs1`, the growth in test [1] was 105%; in test [2], 93.7%; in test [3] it was 109%; in test [4], 87.3%; in test [5], 113%; in test [6], 67.1%.

For the compound `C#Cc1nc(C2=C(C)C(O)/C(=N/O)C2)cs1` (centres undefined), the growth was 111% in test [1]; 95.6% in test [2]; 123% in test [3]; 100% in test [4]; 117% in test [5]; 42.9% in test [6].

On to `Clc1ccc2oc3c(NCCCn4ccnc4)c4ccccc4nc3c2c1`, for which the growth in test [1] is 76.9%; in test [2] it was 26.7%; in test [3] it was 16.9%; in test [4] it was 11.2%; in test [6], 30.9%.

As to `COc1cc2nc(-c3ccc(C(F)(F)F)cc3)cc(OCCCNCC3CCCO3)c2cc1OC` (centres undefined), the growth in test [1] is 66.3%; in test [2] it was 5.88% (active); in test [3] it was 16.3%; in test [4] it was 22.6%; in test [5], 54.4%; in test [6], 27.3%.

On to `Cc1c(NC(=O)CSc2nc3sc4c(c3c(=O)n2-c2ccc(Cl)cc2)CCCC4)c(=O)n(-c2ccccc2)n1C`, for which the growth in test [1] was 93.2%; in test [2], 88.3%; in test [3], 90.6%; in test [4], 107%; in test [5], 110%; in test [6], 98.7%.

`NS(=O)(=O)c1cccc(Nc2nc(SCC(=O)c3ccc(Br)cc3)nc3ccccc23)c1`: the growth in test [1] was -40.8% (active); in test [2] it was 75.3%; in test [3] it was 63.7%; in test [4], 38.9%; in test [5] it was 86.1%; in test [6], 69.7%.

`O=C(CSc1nccc(=O)[nH]1)Nc1ccc(-c2nc3ccccc3[nH]2)cc1`: the growth was 103% in test [1]; 111% in test [2]; 116% in test [3]; 103% in test [7]; 86.3% in test [6].

For `COc1ccc(/C=C/C(=O)c2ccc(NC(=O)CSc3nnc(-c4ccc5nc(-c6ccc(Cl)cc6)[nH]c5c4)o3)cc2)cc1`, the growth in test [1] is 85%; in test [2], 98.1%; in test [3], 106%; in test [4], 93.4%; in test [5], 118%; in test [6], 99.7%.

For `CN(C)c1ccc(/C=c2\sc3nc4ccccc4n3c2=O)cc1`, the growth was 118% in test [1]; 101% in test [2]; 102% in test [3]; 105% in test [4]; 107% in test [5]; 104% in test [6].

In the case of `CSCCC(C(=O)O)N1C(=O)/C(=C/c2ccc(O)c(O)c2)SC1=S` (centres undefined), the growth in test [1] is 110%; in test [2], 102%; in test [3] it was 102%; in test [4], 99.5%; in test [5], 108%; in test [6] it was 103%.

On to `CC(=O)Oc1ccccc1C(=O)Nc1ccc(C(=O)/C=C/c2ccncc2)cc1`, for which the growth is 57.1% in test [1]; 18.2% in test [2]; 0.322% (active) in test [3]; -72.5% (active) in test [4]; 13.3% in test [5]; -31.9% (active) in test [6].

As for `COc1ccc(C(=O)/C=C/c2ccc(Oc3nc(NCCO)nc(N4CCOCC4)n3)c(OC)c2)cc1`, the growth in test [1] was 90.9%; in test [2], 44.5%; in test [3], 0.395% (active); in test [7], 12.7%; in test [5], 99.8%; in test [6], 28.9%.

Turning to `COc1ccc(C(=O)c2cc(C(=O)/C=C/c3c(Cl)cccc3Cl)c3cc(C)ccn23)cc1`, the growth was 119% in test [1]; 99.6% in test [2]; 95.5% in test [3]; 98% in test [7]; 100% in test [6].

In the case of `CCN1C(=S)N(c2ccccc2)C2NC(=O)N(/N=C/C=C/c3ccccc3OC)C21` (centres undefined), the growth in test [1] was 94.5%; in test [2], 52.6%; in test [7] it was 62.9%; in test [4] it was 88%.

For the compound `COc1ccc(-c2nc3ccc(-c4nnc(SCC(=O)Nc5ccc(C(=O)/C=C/c6ccc(Cl)cc6)cc5)o4)cc3[nH]2)cc1OC`, the growth in test [1] is 106%; in test [2] it was 106%; in test [7], 75.9%; in test [4] it was 101%; in test [5], 124%; in test [6], 104%.

As for `C[C@@H](Nc1c(C#N)cnc2ccc(-c3cnc(N)nc3)cc12)c1ccccc1`, the growth in test [1] was -14.1% (active); in test [2] it was 11%; in test [7] it was 10.9%; in test [4], 5.6% (active); in test [5], 32%; in test [6], 18.6%.
